# This is a sample that favours compounds with a hit; in the whole collection about 21% have one here.
# Cycloheximide cs: affects cycloheximide protein synthesis inhibition readout, counter-screen | cell reporter, cycloheximide protein synthesis inhibition counterscreen | max response, % | actives 12% (n = 300,000) | AID 2314; in the data active = max response mostly above about 13%, no sharp cut-off; inactive = mostly below about 14%; note: read at 38.3 µM for the half of the compounds with a filed dose; 0% is about no effect
# Pf growth 96h: inhibits malaria parasite growth, 96 h | Potency, µM (series often up to 28.7 µM), for inactives: at the top dose activity change, negative = inhibition, most hits filed as inhibitors | AID 504834 | actives 6.9% (n = 320,000) | P. falciparum luciferase reporter growth, 96 h; note: potency is the fitted concentration of half-maximal effect; % is set by controls: 0 for no effect and ±100 for the full control effect
#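 Cell-based qHTS: luciferase-tagged P. falciparum in erythrocytes (2% hematocrit, 0.05% parasitemia final) incubated with compounds for 96 hours, 37 C, 5% CO2; luciferase detection reagent then added and luminescence measured.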
# Shiga toxin inh: inhibitors of Shiga toxin in Vero cells. Vero cells, Shiga toxin protein synthesis inhibition reporter. inhibition, % at 38.7 µM. actives 9.2% (n = 290,000). AID 2315; in the data active = inhibition mostly above about 28%, no sharp cut-off; inactive = mostly below about 43%; note: 0% is about no effect
# NS1 inh: influenza NS1 inhibition. actives 0.4% (n = 270,000). Potency, µM (top dose mostly 46.1 µM), for inactives: at the top dose activity, positive = more growth; calls by dose curve; note: potency is the fitted concentration of half-maximal effect; actives are rising curves; nearly all actives have a fitted effect of over 50% in size
#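 In this qHTS, NS1 from influenza A is expressed in budding yeast, where it slows growth. Cells are switched from glucose to 2% galactose medium (pH 6.0, -URA), treated with compound, and growth recovery is read at OD600.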
# Pf growth 48h: inhibits P. falciparum growth in the first generation, 48 h; P. falciparum luciferase growth in erythrocytes, 48 h; Potency, µM (top dose mostly 28.7 µM), without a hit: top-dose activity change, negative = inhibition, most hits filed as inhibitors; actives 5.9% (n = 310,000); note: potency is the fitted concentration of half-maximal effect; % is set by controls: 0 for no effect and ±100 for the full control effect
#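 First compound was added to culture medium, then infected red cells at 0.1% parasitemia and 2% hematocrit (final). After incubation at 37 C under 5% CO2, luciferase detection reagent was dispensed and light output recorded.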
# * hit, by the source's call; ? = inconclusive; . = no result given; [ ] = dose if it differs, or a comment. Unless noted, calls come from the whole dose curve; as a rule, active = well fitted inhibition curve with a large enough effect; inconclusive = small, poorly fitted or top-dose-only effect, or another doubt; inactive = no such curve, though single readings can be large or run the other way.
SMILES,Cycloheximide cs,Pf growth 96h,Shiga toxin inh,NS1 inh,Pf growth 48h
O=C(c1ccc(Cn2cc(Cl)cn2)o1)N1CCN(Cc2ccc3c(c2)OCO3)CC1,-0.9,13.1µM*,-29.5,-7.4%,?
COc1ccc(-n2nc(C(=O)NCC(=O)N3CC(C)CC(C)C3)c3ccccc3c2=O)cc1OC (configuration not stated),-2.8,1.65µM*,-5.9,1.9%,5.86µM*
Oc1ccc(-c2nccc(-c3ccc(Cl)cc3)n2)cc1,52.9*,79.5%,123.1*,.,68.9%
O=C1C(=O)c2ccccc2C(O)=C1Cc1ccccc1,.,.,.,-30.2%,.
CC(C)C[C@@H](C(=O)O)N(Cc1cccc(CN([C@@H](CC(C)C)C(=O)O)S(C)(=O)=O)c1)S(C)(=O)=O,-1.5,82.1%,-4.2,28.7%,47.9%
Cc1ccc(S(=O)(=O)N(CC(=O)Nc2ccccc2-c2ccccc2)c2ccc(C)cc2C)cc1,-1.5,-18.4%,-13.7,7.4%,?
COc1ccc(S(N)(=O)=O)cc1C(=O)OCC(=O)NC(C)(C#N)C1CC1 (configuration not stated),.,1.7%,.,.,-6.8%
CSc1cccc(NC(=O)CN(c2cc(C)ccc2C)S(C)(=O)=O)c1,-6.0,15.9%,-11.8,-1.0%,-7.5%
O=C(CCSCc1ccccc1F)N1CCN(c2ccccn2)CC1,27.6*,?,78.7*,-15.8%,27.4%
CN(C)c1ccc(C=Nc2cnn(C)c2C(N)=O)cc1,39.2*,?,90.1*,-75.4%,39.8%
CCOc1ccc(NC(=S)NNC(=O)c2ccc(Br)cc2)cc1,3.5,-34.0%[5.75 µM],-5.5,.,?
CC(Cc1ccccc1)C(=O)Nc1ccc(Br)cc1 (configuration not stated),36.2*,2.7%,99.8*,-25.5%,-21.2%
O=S(=O)(c1ccccc1F)N1CCN(Cc2cc3c(cc2Br)OCCO3)CC1,.,8.28µM*,.,.,?
O=C1CCCC2=C1C(c1ccc(Cl)cc1)C1C(=O)c3ccccc3C1=N2 (configuration not stated),0.5,?,-9.5,?,?
CCC(C(=O)Nc1cc(F)ccc1F)n1nc(C)c2c(C)n(-c3ccc(C)cc3)nc2c1=O (configuration not stated),-2.0,8.28µM*,1.6,1.6%,?
COc1ccc(NC(=S)NC(NC(C)=O)C(Cl)(Cl)Cl)c([N+](=O)[O-])c1 (configuration not stated),0.6,?,-2.5,10.0%,14.3%
CNC(=O)CSc1cn(CC(=O)N(C(C)C)C(C)C)c2ccccc12,-2.2,10.4µM*,23.4,.,1.0%
CCC(=O)Nc1nc2ccccc2n1Cc1ccccc1Cl,0.7,2.94µM*,-3.4,-1.4%,3.29µM*
COc1ccc(NC(=O)CN(C)C(=O)c2cccc(S(=O)(=O)Nc3ccc(F)cc3)c2)cc1,.,-15.2%,.,.,?
COCCCNC(=O)c1cc(C)nn1-c1ccccc1,2.7,-4.8%,-4.6,-0.6%,-2.4%
CC(C)N(C(=O)Cn1cc(S(=O)(=O)CC(=O)Nc2ccccc2)c2ccccc21)C(C)C,8.1,8.28µM*,-11.0,5.9%,?
Cc1ccc(C)c(CSc2nc3[nH]ncc3c(=O)[nH]2)c1,0.9,-16.3%,-15.3,.,-25.0%
O=C(OCC(=O)N1CCCC1)c1ccc(Cl)c([N+](=O)[O-])c1,6.7,7.7%,29.0,2.2%,16.8%
CCNC(=S)N/N=C1\CCCCc2ccccc21,-0.7,?,7.8,-43.2%,11.7µM*
